LGR2 inh = Drosophila LGR2 receptor signaling inhibition | HEK293 LGR2, CRE-luciferase, bursicon-stimulated, 4 h | inhibition, % at 9.99 µM | 380,000 compounds, 0.35% hits | AID 720647;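 active = drop in luminescence signal, shown as inhibition above about 50% in the replicate tests, limit read from the data, passing the limit was not always enough; inconclusive = probably only some replicates passing the limit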;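 also: agonist challenge used bursicon conditioned medium at about half maximal strength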
NCOA3 inh = inhibits human SRC3 coactivator; AID 588352; Q9Y6Q9; 360,000 compounds, 0.17% hits; inhibition, % at 3.6 µM; HEK293 GAL4-SRC3 luciferase reporter, luminescence;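 active = inhibition above a per-campaign cutoff, the mean of all compounds plus 3 SD, cut at about 60% in these data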;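 also: 0% = DMSO-treated cells and 100% = gossypol-treated cells at 36 µM; higher means less SRC3-driven luciferase light from the GAL4 reporter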
Target sequence (Q9Y6Q9 whole entry, looked up, the tested form may be a part): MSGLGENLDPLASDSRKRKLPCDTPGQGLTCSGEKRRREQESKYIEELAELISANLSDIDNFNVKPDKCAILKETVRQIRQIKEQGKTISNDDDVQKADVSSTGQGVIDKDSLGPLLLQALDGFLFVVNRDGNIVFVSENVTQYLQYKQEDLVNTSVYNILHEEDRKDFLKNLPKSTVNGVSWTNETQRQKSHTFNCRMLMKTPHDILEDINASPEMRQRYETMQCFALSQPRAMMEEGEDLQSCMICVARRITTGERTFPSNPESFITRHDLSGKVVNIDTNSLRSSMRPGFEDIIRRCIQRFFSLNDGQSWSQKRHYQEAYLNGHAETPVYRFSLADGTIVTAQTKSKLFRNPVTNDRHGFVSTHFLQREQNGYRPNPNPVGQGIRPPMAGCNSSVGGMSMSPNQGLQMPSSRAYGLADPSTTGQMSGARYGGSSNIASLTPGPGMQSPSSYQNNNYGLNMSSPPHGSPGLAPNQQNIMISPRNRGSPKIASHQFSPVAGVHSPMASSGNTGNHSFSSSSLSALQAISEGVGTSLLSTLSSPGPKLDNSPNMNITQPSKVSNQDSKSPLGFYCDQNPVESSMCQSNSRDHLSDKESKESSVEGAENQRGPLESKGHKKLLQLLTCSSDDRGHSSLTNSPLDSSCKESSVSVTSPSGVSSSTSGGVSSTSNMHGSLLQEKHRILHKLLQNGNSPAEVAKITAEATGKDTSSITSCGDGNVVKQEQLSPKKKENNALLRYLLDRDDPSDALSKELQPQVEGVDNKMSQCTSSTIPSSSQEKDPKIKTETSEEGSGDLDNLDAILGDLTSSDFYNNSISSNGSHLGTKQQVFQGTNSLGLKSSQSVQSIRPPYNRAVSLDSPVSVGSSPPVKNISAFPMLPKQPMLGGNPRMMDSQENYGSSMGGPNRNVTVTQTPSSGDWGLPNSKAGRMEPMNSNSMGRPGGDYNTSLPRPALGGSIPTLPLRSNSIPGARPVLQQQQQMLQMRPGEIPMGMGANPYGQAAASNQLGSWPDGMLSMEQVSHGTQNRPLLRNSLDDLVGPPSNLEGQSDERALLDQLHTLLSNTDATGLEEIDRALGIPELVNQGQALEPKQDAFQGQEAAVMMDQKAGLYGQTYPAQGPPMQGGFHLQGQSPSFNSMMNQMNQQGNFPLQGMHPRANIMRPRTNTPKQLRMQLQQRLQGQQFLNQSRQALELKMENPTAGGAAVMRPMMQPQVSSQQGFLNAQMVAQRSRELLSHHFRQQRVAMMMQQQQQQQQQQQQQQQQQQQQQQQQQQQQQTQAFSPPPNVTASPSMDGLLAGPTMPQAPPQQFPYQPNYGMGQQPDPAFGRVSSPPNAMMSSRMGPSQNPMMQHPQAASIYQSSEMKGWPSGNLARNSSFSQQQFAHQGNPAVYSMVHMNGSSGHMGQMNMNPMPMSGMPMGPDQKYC
NR5A2 inv ag = NR5A2 inverse agonism in reporter assay | O00482 | HEK293T StAR-luciferase reporter, LRH-1 transfected, 24 h | inhibition, % at 3.6 µM | 360,000 compounds, 0.13% hits;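 active = inhibition above the mean inhibition of all tested compounds plus 3 SD, cut at about 73% in these data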;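 also: 0% = DMSO wells and 100% = reporter-only cells lacking LRH-1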
SRC2 inh = human SRC2 (NCOA2) inhibition. HEK293 GAL4-SRC2 luciferase reporter, luminescence. AID 651957. inhibition, % at 9 µM. 370,000 compounds, 0.17% hits;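 active = inhibition above the mean inhibition of all tested compounds plus 3 SD, set per campaign, cut at about 52% in these data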;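 also: 0% = DMSO treated cells and 100% = cells given Gossypol at 36 µM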
SRC1 inh = inhibits human SRC1 coactivator; Q15788; HEK293 GAL4-SRC1 luciferase reporter, luminescence; inhibition, % at 3.6 µM; 360,000 compounds, 0.12% hits;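 active = inhibition above the campaign mean plus 3 SD, with each screening campaign given its own cutoff, cut at about 60% in these data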;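 also: 0% = DMSO treated cells and 100% = gossypol at 36 µM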
* hit, by the source's call; ? = inconclusive; / = no result given; ! = not active in a repeat. Only some compounds are listed: those with a hit (about 0.45% of all), similar ones and a draw of the others.

SMILES	LGR2 inh	NCOA3 inh	NR5A2 inv ag	SRC2 inh	SRC1 inh
N#Cc1ccc(-c2ccc(C3[C@@H]4CN(C(=O)C5CCC5)C[C@H]3N4)cc2)cc1 (stereo partly specified)	70*!	/	/	/	/
CC(C)(C)NCC(=Cc1ccccc1)C(=O)c1ccccc1	72*	56	82*	68*	51
Cc1ccc(C(=O)Nc2ccc3c(c2)OCCO3)cc1	67*	-77	-108	17	-92
CCN(CC)CCNC(=O)c1ccc2c(c1NCCO)C(=O)c1ccccc1C2=O	/	63*	39	35	44
C/C=C/c1ccc([C@@H]2[C@@H](CO)N3C(=O)CN(Cc4ccccc4)C[C@H]23)cc1	3	/	/	/	/
COc1ccc(/C=N/NC(=S)Nc2ccccc2)cc1	-83	8	5	-45	6
O=c1[nH]cnc2c1nnn2C1OC(CO)C(O)C1O (stereo unspecified)	-10	61	85*	23	41
CC1=C(C(=O)OCc2ccc3c(c2)OCO3)C(c2ccccc2OCc2ccccc2)NC(=O)N1 (stereo unspecified)	10	17	14	1	19
Clc1ccc(-n2ncc3c(N4CCCCCC4)ncnc32)cc1	96*	80*	79*	70*	81*
O=c1cc(-c2ccccc2Cl)oc2c([N+](=O)[O-])c(O)cc(O)c12	70*	42	13	49	36
O=C(O)c1ccc(NC2=C/C(=N/S(=O)(=O)c3ccccc3)c3ccccc3C2=O)cc1	99*	23	16	28	-1
COc1ccc(-c2csc3ncnc(NCCO)c23)cc1	28	54	12	59*	54
COc1cc(OC)nc(Nc2nc(C(N)Cc3ccc(C(F)(F)F)cc3)cs2)n1 (stereo unspecified)	31*	14	15	4	10
CCCC(=O)N1CCC2(CC1)CN(C(=O)C1CC1)[C@H](CO)c1[nH]c3cc(OC)ccc3c12	-9	/	/	/	/
C#Cc1ccc([C@@H]2C=C(C(=O)N3CCN(Cc4ccccc4)CC3)O[C@H](OCCCCO)C2)cc1	/	55	89*	/	60
C=C1CCC2C(C)(C)CCC[C@]2(C)[C@H]1CC1=C(O)C(=O)C(CO)=CC1=O (stereo partly specified)	/	/	/	62*	/
O=C(NCc1ccco1)c1nc2c(nnn2Cc2ccccc2Cl)c(=O)[nH]1	93*	18	-24	16	13
O=C1/C(=C/c2cccnc2)CCc2c1[nH]c1ccccc21	-63	0	-115	6	10
COC(=O)c1cc(C)nc2c1C(=O)C(=O)C=C2N1CCOCC1	60*	71*	22	57*	62*
Nc1c(C(=O)Nc2ccc(Cl)c(C(=O)O)c2)sc2nc3c(cc12)CCCC3	19	-13	10	-32	-9
CC(=O)N1CCCCN2[C@@H](CO)[C@H](c3ccc(-c4cccc(C)c4)cc3)[C@@H]2C1	5	/	/	/	/
COc1ccc(OC)c(/C=N\NC(=O)c2ccc(-c3ccccc3)cc2)c1	?	-4	25	8	5
O=C1NC[C@H](c2ccccc2)OC(=O)[C@H](Cc2ccc(F)cc2)C/C=C\C[C@H]1CC(=O)N(CCO)Cc1ccccc1	58*	13	-9	23	15
COc1ccc(-c2ccc(C3[C@H]4CNC[C@@H]3N4S(=O)(=O)c3ccc(OC)cc3)cc2)cc1 (stereo partly specified)	16	/	/	/	/
CO[C@H]1CN(C)C(=O)c2cc(NC(=O)CC(F)(F)F)ccc2OC[C@H](C)N(C(=O)C2CCOCC2)C[C@@H]1C	-1	/	/	/	/
SMILES	LGR2 inh	NCOA3 inh	NR5A2 inv ag	SRC2 inh	SRC1 inh
CC(C)(C)OC(=O)N1Cc2ccccc2C[C@H]1C(=O)NCC(=O)Nc1ccc2c(c1)OCCO2	29	60	37	54*	42
COc1ccc(Cn2c(-c3ccc(C)cc3)c[n+]3ccccc23)cc1	13	50	73*	6	61*
Cc1ccc(C(=O)/C=C2\NCC(C)NC2=O)cc1 (stereo unspecified)	54*	-65	-84	-9	-59
CCCNC(=O)N1CC2(CN(Cc3ccccn3)C2)c2c(n(C)c3cc(OC)ccc23)[C@H]1CO	-5	/	/	/	/
COc1ccc2c(c1)sc1nc(-c3ccccc3)cn12	/	13	-1	61*	5
Nc1ccc(C(=O)c2cccs2)cn1	-10	5	10	-9	-14
O=C(N/N=C/c1cn(-c2cccs2)nc1-c1ccccc1)c1ccccc1O	74*	15	-2	-3	-22
O=C1C=C(NCCc2cc(Br)c(O)c(Br)c2)C(=O)c2ncccc21	74*	-6	14	35	34
CC(C)(C)c1ccc(C(=O)c2c[nH]c(C(=O)NCc3cccnc3)c2)cc1	/	-34	3	7	-13
CN(C)c1ccc(/C=C/c2ccc3ccccc3n2)cc1	93*	64*	63	/	62*
CS(=O)(=O)Nc1ccc2c(c1)[C@H]1C[C@H](CC(=O)O)O[C@@H](CO)[C@H]1O2	0	/	/	/	/
C=C1C(=O)[C@]23C[C@H]1CCC2[C@@]1(C)C(C[C@@H]3O)[C@](C)(C(=O)OC)CC[C@@H]1O (stereo partly specified)	69*	40	48	64*	43
CCOC(=O)c1cn2nc(N3CCCCC3)ccc2n1	88*	-40	-121	4	-90
O=C(O)Cn1cc(/C=C/[N+](=O)[O-])c2ccccc21	1	11	15	11	-24
CO[C@H]1CN(C)C(=O)c2cc(NC(C)=O)ccc2OC[C@H](C)N(Cc2cccnc2)C[C@@H]1C	1	/	/	/	/
Cc1nn(-c2ccccc2Cl)c(Cl)c1/C=N/Nc1nc2ccccc2s1	72*	79*	41	81*	67*
CCCOc1ccc(-c2cn3ccccc3n2)cc1	75*	-71	-122	-30	-107
COc1ccc2c3c(n(C)c2c1)[C@H](CO)N(C(=O)NC(C)C)CC31CCN(CC2CCCC2)CC1	5	/	/	/	/
Cc1cc(C)nc(Nc2nc(C(N)Cc3ccc(C(F)(F)F)cc3)cs2)n1 (stereo unspecified)	4	1	-18	14	-5
COc1ccc(C(=O)c2ccc(CC(=O)O)s2)cc1	-17	12	13	52*	-17
CN(Cc1cnc2nc(N)nc(N)c2n1)c1ccc(C(=O)N[C@@H](CCC(=O)O)C(=O)O)cc1	-4	61	41	11	68*!
Cc1ccc(C)c(Cn2nnc3c(=O)[nH]c(C(=O)NCc4ccco4)nc32)c1	-14	11	-14	-19	-8
O=C(O)/C=C/c1ccc2ccccc2n1	/	3	-6	3	-10
CN(C)CCCN1C(=O)c2cccc3cccc(c23)C1=O	-3	2	-14	-16	2
CCN1[C@@H]2Cn3c(ccc(C4=CCCCC4)c3=O)[C@H]1[C@@H](C(=O)NC1Cc3ccccc3C1)[C@@H]2CO	12	/	/	/	/
COc1cccc(NC(=O)CNC(=O)[C@@H]2Cc3ccccc3CN2C(=O)OC(C)(C)C)c1	0	1	-6	8	9
COc1ccc(C(=O)Nc2ccc3ccccc3n2)c(OC)c1OC	89*	-38	-54	23	-96
COC(=O)c1cc(=O)n(Cc2cccs2)c(=Nc2ccc(F)cc2)s1	56*	23	13	6	7
COC(=O)c1cn(NC(=O)C2CCC(C)CC2)c(=O)c2ccccc12 (stereo unspecified)	/	9	-9	-20	-3
